INHIBITION data for 55 molecules are collected here from ChEMBL document CHEMBL4513216, “Probing the Open Global Health Chemical Diversity Library for Multistage-Active Starting Points for Next-Generation Antimalarials” (ACS Infect Dis, 2020).

Molecules are shown by their SMILES. Among all 69,000 compounds or so, about 8,600 (12%) showed an effect of 50% or more. What follows is part of a selection rich in strong results, with near analogues and random picks from the rest.

This assay has as its system Plasmodium berghei. As to the kind of experiment: Screen against P. berghei liver stage (PbLuc), transformed with Luciferase, at 10uM. To be noted: tested at 10 uM. It is filed as functional, HepG2.
For `O=C(Cc1cccc(O)c1)N1CCCC(O)(CN2CCOCC2)CC1` (stereo not given), the INHIBITION is 6.26%. On to `Cn1cc(CN2CC[C@H]3OCC[C@@H](C(=O)NCc4ccco4)[C@@H]3C2)cn1`, for which the INHIBITION turned out to be 5.96%. Consider `Cn1cnnc1SCCCNC(=O)Nc1ncccn1`, for which the INHIBITION is 4.66%.

On to `Cc1ncc2c(c1CNC(=O)C1(C)CC1)CCNC2`, for which the INHIBITION is recorded as 14.6%. With `Cc1sc(Br)cc1S(=O)(=O)NCCN`, the INHIBITION turned out to be 45%.

For the molecule `Cc1nccn1-c1cc(CNC(=O)CCS(=O)(=O)C2CCCC2)ccn1`, the INHIBITION was 5.9%. As for `CCCc1nc(CN(CC)C(=O)c2ccc3[nH]cnc3c2)no1`, the INHIBITION is 30.1%. Consider `CC(Cn1cccn1)NCc1nc(-c2ccccn2)no1` (stereo not given), for which the INHIBITION worked out at -62.7%. With `CCOc1cc(CN2CCCC2)ccc1Oc1cccc(C#N)n1`, the INHIBITION is recorded as 47.6%. Take `COc1ccc(CNC(=O)Nc2cccnc2N2CCCC2)cc1`: the INHIBITION was found to be 19.2%. As to `CC(C)N(C)S(=O)(=O)c1ccc2c(c1)CCN(C(=O)c1cnccn1)C2`, the INHIBITION turned out to be 28.8%. On to `CSc1ccc(CN2CCC(CCC(=O)Nc3ccccc3)CC2)cc1`, for which the INHIBITION is given as 64.5%. Consider `O=C(NCCN1CCOCC1)c1ccn(COc2ccc(F)cc2)n1`, for which the INHIBITION was -8.9%.

For the molecule `Fc1ccc(C2CN(c3ncnc4nc[nH]c34)CCO2)cc1` (stereo not given), the INHIBITION is -28.6%. Take `O=C(C1CCCC1)N1C[C@@H](c2ccsc2)[C@@H]2CN(C3CCCC3)CC[C@@H]21`: the INHIBITION is given as 45.2%.

Take `C1CCC(CNC2CCCN(Cc3noc(C4CC4)n3)C2)CC1` (stereo not given): the INHIBITION came out at 31.6%. On to `Cc1nnc2ccc(N3CCC(C(=O)Nc4nccs4)CC3)nn12`, for which the INHIBITION is given as 39.3%. On to `CCC(C)NC(=O)CCc1ccc(OCC(F)(F)F)c(OC)c1` (stereo not given), for which the INHIBITION is reported as 31.9%.

On to `O=C(NCC1CC1)C1CSCN1S(=O)(=O)c1ccccc1` (stereo not given), for which the INHIBITION worked out at -35.9%.

Turning to `Cc1cc(N2CCOC(c3ccncn3)C2)ncn1` (stereo not given), the INHIBITION was found to be 26.7%. The figure for `CCOCCN1CCC(c2cncc(C)n2)CC1` is 10.155%. Turning to `CNC(=O)[C@@H](c1ccccc1)N1CCC[C@H]1C(=O)NC1CCCCC1`, the INHIBITION was determined as 30.9%. For the molecule `Cc1nc(-c2ccco2)ccc1C(=O)NCCCN1CCOCC1`, the INHIBITION was found to be 24.3%.

As to `COc1ccccc1NC(=O)Cc1c(C)nc2c(c1C)c(=O)[nH]n2C`, the INHIBITION was -16.5%. `CCC[C@H]1CN(S(C)(=O)=O)C[C@@H]1NC(=O)Cc1ccc(F)cc1C`: the INHIBITION turned out to be 30.3%. In the case of `COCCCSc1ccc(NCc2scnc2C)cc1`, the INHIBITION was found to be 95.4%. On to `COc1ccccc1-n1nc(-c2ccco2)n(CC(=O)NC2CC2)c1=O`, for which the INHIBITION is listed as 27.6%. `CCO[C@@H]1CC[C@H]2[C@H]1OCCN2CCOCc1ccccc1`: the INHIBITION is given as 41.2%.

`COc1ccc(C2CCCN2Cc2ccc(S(=O)(=O)N(C)C)o2)cc1` (stereo not given): the INHIBITION was 37.4%. Consider `Cc1cc(C)c2cc(CNCc3cccnc3)c3nn(C)c(=O)n3c2c1`, for which the INHIBITION came out at 50.1%.

`Cc1noc(C)c1CN1CC[C@H]2[C@@H]1CCC(=O)N2CC1CCOCC1`: the INHIBITION stood at 6.67%. As to `O=C(c1ccncc1)N1CCC2(COc3ncccc3S(=O)(=O)N2)C1` (stereo not given), the INHIBITION is listed as 25.1%. In the case of `O=C(CCN1CCCCO1)N1CCC(CO)(CCc2ccccc2)CC1`, the INHIBITION is given as -29%. `O=C(Cn1ccc(C(=O)O)n1)Nc1c(Cl)cccc1Cl`: the INHIBITION stood at 19.09%. With `CS(=O)(=O)N1CCc2ccc(=O)n(CCN3CCCC3)c2CC1`, the INHIBITION came out at 46.4%.

Turning to `CCc1ncncc1C(=O)N1CCN(Cc2ccsc2)CC1`, the INHIBITION came out at 31.9%.

`O=C(N[C@H]1CN(c2nc(CO)cs2)C[C@@H]1C1CC1)C1CCCCC1`: the INHIBITION stood at 50.4%.

Consider `CC1=CC(C)(C)N(CN2C(=O)c3ccccc3C2=O)c2ccccc21`, for which the INHIBITION came out at 44.6%. As for `COCC1COCCC12CCN(C(=O)CC1Cc3ccccc3C1)CC2` (stereo not given), the INHIBITION is 23.6%. Turning to `COc1cc2c(nn1)CCN(Cc1nnc(Cc3ccccc3)o1)C2`, the INHIBITION stood at 88.5%. For `Cc1ccc(-c2nc(CN3CCCC3Cn3cc(C)cn3)no2)cc1` (stereo not given), the INHIBITION is listed as 51.3%. Regarding `CCC(C)c1ccc(NC(=O)C2CCN(C(=O)N(C)C)CC2)cc1` (stereo not given), the INHIBITION was determined as 76.9%. As for `c1cncc(CNC2CCc3ncnn3C2)c1` (stereo not given), the INHIBITION is on record as 33.3%. The figure for `O=C(NC1CC1)c1cc2c(s1)CCN2C(=O)C1CC1` is 51.4%; for `O=C(CCCNC(=O)c1cnccn1)Nc1ncc[nH]1` it is 56.3%; for `O=C(CNc1ccccc1S(=O)(=O)C(F)F)NCc1ccco1` it is 33.2%. The figure for `Cc1noc([C@@H](C)NCc2cccc(Cl)c2)c1C(=O)O` is 48.2%; for `CNC(=O)c1cc2c(nc1N(C)C)CCN(S(=O)(=O)N(C)C)CC2` it is 44.8%.

For `CC(=O)NCCc1cc2nc(-c3ccncc3)ccn2n1`, the INHIBITION was 14.105%. For the molecule `CC(C)Oc1ccccc1OCCN1C(=O)CCNC1=O`, the INHIBITION is on record as 50.5%.

On to `CN(C)CC1(O)CCCN(C(=O)CCc2nc3cccnc3n2C)C1` (stereo not given), for which the INHIBITION was found to be 8.64%. For the molecule `CN1CCN(C2CCN(Cc3cn4ccccc4n3)CC2)C1=O`, the INHIBITION is -22.3%. Regarding `CNc1nc(C2CCN(C(=O)CC3CCCC3)C2)nc2c1CN(C)CC2` (stereo not given), the INHIBITION is 67.7%. Consider `Cc1ncsc1-c1nnc(C2CCN(Cc3ccc(Cl)cc3)CC2)o1`, for which the INHIBITION amounted to 76.8%. The figure for `CC(C)n1cc(S(=O)(=O)N2CCCCCC2)cn1` is 33.3%.
